Columns and labels:
[1] = target: T1, Ephrin type-B receptor 3 (Homo sapiens) (UniProt P54753); details: at 10 µM
T1 sequence (whole entry): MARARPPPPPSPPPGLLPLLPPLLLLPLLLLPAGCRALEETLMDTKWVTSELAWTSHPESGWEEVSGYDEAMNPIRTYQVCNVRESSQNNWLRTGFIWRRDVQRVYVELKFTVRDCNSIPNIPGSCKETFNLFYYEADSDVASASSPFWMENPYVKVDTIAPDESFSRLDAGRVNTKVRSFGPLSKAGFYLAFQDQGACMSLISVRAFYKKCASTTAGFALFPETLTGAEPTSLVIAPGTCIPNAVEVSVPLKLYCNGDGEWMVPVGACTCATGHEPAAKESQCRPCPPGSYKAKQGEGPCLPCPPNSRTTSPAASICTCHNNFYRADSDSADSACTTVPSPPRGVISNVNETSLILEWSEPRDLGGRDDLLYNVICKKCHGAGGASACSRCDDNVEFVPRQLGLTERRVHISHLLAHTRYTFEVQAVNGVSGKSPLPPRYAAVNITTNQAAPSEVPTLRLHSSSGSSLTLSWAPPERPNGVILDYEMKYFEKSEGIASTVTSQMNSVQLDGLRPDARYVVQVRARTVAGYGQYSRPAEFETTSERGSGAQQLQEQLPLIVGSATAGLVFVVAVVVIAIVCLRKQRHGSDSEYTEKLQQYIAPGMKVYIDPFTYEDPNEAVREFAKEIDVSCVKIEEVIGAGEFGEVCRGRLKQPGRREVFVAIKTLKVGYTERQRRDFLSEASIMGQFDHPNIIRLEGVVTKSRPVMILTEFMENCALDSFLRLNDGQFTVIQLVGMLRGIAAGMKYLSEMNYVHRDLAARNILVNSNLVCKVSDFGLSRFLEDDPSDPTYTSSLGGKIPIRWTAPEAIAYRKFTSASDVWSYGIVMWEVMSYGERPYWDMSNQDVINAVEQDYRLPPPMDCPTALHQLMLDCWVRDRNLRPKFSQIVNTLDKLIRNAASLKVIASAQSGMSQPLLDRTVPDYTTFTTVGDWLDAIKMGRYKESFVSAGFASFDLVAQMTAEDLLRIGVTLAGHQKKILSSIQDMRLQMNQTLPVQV

[2] = target: T2, Ephrin type-B receptor 4 (Homo sapiens) (UniProt P54760); details: at 1 µM
T2 sequence (whole entry): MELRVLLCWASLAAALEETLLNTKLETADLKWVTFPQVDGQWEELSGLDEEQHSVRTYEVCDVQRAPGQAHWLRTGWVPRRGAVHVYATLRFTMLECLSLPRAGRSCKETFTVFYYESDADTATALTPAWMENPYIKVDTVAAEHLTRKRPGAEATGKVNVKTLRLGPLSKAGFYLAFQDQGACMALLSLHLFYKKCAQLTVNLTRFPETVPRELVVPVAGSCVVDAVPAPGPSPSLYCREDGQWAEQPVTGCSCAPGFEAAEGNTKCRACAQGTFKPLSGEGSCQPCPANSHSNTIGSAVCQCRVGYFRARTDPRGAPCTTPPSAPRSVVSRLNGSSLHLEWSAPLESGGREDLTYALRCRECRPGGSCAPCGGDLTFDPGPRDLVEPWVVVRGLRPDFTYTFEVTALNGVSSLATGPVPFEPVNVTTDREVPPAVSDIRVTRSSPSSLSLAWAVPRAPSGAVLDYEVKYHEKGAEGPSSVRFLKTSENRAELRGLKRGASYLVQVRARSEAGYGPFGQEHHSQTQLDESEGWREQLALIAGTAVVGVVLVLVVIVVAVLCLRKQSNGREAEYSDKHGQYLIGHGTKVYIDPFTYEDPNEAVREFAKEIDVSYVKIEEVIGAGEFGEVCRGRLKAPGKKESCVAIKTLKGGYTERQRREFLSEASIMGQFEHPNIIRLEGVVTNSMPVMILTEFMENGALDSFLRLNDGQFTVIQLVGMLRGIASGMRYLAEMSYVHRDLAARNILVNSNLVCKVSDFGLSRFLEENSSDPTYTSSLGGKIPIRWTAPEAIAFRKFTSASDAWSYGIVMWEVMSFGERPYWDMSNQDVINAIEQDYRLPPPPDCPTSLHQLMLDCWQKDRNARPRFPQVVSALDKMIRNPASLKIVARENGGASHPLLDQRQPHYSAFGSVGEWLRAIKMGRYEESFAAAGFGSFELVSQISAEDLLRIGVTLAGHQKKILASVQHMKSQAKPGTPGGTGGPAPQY

[3] = target: T3, Ephrin type-B receptor 1 (Homo sapiens) (UniProt P54762); details: at 10 µM
T3 sequence (whole entry): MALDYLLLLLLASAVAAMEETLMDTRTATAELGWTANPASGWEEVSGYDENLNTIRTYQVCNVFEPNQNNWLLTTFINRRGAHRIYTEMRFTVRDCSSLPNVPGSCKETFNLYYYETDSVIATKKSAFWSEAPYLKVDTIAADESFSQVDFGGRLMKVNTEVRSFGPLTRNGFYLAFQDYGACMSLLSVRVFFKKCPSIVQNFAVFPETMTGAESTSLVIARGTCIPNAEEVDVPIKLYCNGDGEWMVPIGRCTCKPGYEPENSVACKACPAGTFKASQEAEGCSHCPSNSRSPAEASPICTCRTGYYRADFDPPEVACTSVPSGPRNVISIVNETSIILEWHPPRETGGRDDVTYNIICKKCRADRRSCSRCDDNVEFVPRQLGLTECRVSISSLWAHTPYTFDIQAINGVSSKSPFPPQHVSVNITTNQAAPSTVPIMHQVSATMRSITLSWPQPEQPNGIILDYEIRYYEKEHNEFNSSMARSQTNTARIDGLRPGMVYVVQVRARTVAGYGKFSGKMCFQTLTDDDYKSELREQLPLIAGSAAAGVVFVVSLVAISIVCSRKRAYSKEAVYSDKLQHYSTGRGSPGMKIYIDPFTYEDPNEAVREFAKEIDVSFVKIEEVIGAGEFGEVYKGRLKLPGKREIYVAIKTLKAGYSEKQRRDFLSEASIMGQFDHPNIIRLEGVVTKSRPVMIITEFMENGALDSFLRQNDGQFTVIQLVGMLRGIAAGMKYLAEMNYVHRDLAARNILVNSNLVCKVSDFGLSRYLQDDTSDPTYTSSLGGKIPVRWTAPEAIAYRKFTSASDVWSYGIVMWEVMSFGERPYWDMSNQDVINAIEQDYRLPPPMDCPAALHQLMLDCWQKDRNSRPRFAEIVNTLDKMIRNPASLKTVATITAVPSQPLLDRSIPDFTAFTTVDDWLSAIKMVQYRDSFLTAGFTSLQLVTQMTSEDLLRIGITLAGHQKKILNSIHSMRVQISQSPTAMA

[4] = target: T4, Ephrin type-B receptor 2 (Homo sapiens) (UniProt P29323); details: at 10 µM
T4 sequence (whole entry): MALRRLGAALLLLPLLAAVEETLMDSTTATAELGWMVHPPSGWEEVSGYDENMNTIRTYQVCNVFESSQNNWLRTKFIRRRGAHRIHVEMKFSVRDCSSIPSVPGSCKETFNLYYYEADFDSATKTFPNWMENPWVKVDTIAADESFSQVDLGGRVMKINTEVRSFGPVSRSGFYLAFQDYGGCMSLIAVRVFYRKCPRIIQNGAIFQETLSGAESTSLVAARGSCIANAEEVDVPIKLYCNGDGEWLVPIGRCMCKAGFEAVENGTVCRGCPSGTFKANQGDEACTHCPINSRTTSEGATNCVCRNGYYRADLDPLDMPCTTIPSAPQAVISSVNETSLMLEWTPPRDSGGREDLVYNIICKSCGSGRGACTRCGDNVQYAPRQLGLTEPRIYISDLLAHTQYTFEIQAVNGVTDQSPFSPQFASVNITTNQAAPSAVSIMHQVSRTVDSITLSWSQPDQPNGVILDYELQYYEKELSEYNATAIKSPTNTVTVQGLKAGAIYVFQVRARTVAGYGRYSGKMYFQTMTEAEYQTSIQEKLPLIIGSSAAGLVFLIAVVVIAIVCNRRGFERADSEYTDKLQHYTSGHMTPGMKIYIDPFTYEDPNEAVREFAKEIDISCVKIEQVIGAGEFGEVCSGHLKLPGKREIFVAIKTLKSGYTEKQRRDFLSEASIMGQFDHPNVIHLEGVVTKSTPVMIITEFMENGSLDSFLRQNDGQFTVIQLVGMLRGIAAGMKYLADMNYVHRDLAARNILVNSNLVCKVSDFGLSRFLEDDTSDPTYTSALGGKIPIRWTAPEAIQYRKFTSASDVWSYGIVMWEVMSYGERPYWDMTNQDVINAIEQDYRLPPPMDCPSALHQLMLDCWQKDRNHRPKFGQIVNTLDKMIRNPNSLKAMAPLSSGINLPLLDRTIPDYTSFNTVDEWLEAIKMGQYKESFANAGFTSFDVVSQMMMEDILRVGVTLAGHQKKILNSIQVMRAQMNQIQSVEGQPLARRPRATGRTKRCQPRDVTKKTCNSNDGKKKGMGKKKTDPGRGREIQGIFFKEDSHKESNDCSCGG

[5] = target: T2, Ephrin type-B receptor 4 (Homo sapiens); details: at 10 µM
[6] = target: Receptor tyrosine-protein kinase erbB-4 (Homo sapiens) (UniProt Q15303); details: at 1 µM
Sequence of Receptor tyrosine-protein kinase erbB-4 (Homo sapiens) (Q15303 whole entry): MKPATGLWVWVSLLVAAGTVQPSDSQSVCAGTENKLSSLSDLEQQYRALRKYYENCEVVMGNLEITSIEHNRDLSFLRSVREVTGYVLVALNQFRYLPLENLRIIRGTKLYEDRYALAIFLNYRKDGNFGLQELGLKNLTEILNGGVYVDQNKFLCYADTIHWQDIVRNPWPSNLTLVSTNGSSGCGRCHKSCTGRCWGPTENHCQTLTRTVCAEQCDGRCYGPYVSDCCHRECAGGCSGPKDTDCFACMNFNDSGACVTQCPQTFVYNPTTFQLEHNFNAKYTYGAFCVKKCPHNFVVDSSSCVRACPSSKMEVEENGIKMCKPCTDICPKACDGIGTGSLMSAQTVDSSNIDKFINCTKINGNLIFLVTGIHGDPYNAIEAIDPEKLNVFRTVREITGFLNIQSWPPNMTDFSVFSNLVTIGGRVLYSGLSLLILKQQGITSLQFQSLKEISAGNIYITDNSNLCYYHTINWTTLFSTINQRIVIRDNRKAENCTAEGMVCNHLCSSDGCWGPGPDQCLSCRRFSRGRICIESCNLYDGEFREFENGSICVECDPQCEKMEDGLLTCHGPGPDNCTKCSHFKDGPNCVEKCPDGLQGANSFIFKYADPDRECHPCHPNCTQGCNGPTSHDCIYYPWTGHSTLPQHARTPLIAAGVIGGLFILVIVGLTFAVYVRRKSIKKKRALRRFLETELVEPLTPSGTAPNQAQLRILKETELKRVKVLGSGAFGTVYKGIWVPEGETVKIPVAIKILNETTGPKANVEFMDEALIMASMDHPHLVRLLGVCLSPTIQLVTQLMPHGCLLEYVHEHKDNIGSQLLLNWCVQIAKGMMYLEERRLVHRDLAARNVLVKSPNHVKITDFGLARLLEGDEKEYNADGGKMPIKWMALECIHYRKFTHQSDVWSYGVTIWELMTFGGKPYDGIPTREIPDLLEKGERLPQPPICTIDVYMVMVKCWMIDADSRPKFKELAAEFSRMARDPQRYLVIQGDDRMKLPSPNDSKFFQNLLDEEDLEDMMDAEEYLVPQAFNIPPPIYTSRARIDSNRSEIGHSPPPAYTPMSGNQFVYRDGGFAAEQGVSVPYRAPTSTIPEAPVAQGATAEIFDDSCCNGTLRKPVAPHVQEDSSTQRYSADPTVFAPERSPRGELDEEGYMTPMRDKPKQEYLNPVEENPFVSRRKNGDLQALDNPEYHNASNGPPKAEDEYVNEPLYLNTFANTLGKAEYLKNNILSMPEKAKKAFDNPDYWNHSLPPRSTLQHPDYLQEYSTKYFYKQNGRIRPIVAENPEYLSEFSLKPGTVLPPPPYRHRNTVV

[7] = target: Focal adhesion kinase 1 (Homo sapiens) (UniProt Q05397); details: at 1 µM
Sequence of Focal adhesion kinase 1 (Homo sapiens) (Q05397 2-1052 limits assumed): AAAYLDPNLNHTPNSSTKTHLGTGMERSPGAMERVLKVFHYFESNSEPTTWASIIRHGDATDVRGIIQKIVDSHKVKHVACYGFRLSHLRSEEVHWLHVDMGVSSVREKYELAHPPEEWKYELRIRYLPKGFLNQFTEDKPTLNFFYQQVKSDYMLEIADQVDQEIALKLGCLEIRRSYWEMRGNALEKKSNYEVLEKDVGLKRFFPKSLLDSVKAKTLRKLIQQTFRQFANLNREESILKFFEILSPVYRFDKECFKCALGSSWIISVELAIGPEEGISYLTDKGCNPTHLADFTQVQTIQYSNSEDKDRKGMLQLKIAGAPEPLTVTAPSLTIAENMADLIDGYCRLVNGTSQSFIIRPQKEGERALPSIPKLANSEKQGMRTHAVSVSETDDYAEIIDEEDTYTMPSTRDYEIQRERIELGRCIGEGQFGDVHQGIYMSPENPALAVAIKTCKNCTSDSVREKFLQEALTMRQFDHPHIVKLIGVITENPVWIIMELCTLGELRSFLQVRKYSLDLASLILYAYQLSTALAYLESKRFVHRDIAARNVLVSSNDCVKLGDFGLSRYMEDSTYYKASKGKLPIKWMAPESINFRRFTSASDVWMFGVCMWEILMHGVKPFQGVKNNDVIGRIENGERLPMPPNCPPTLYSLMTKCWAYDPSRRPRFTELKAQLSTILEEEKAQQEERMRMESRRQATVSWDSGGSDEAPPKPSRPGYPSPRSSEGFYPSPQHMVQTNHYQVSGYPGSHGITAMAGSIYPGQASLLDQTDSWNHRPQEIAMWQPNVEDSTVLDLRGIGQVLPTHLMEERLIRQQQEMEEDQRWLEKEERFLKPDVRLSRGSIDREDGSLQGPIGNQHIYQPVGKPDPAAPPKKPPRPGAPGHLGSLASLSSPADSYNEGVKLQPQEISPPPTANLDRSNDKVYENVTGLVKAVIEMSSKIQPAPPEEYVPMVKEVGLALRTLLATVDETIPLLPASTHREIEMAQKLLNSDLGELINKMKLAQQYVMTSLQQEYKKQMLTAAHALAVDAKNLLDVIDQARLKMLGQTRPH

[8] = target: Receptor tyrosine-protein kinase erbB-4 (Homo sapiens) (UniProt Q15303); details: at 10 µM
[9] = target: T4, Ephrin type-B receptor 2 (Homo sapiens); details: at 1 µM
[10] = target: T1, Ephrin type-B receptor 3 (Homo sapiens); details: at 1 µM

Compound	residual activity [1]	residual activity [2]	residual activity [3]	residual activity [4]	residual activity [5]	residual activity [6]	residual activity [7]	residual activity [8]	residual activity [9]	residual activity [10]
CN[C@@H]1C[C@H]2O[C@@](C)([C@@H]1OC)n1c3ccccc3c3c4c(c5c6ccccc6n2c5c31)C(=O)NC4	131%	79%	–	–	–	–	–	–	–	–
COc1ccc2c(c1)/C(=C/c1cnc[nH]1)C(=O)N2	–	98%	59%	97%	77%	127%	99%	–	–	–
N/C(=N\[N+](=O)[O-])N/N=C\c1ccc(-c2cccc([N+](=O)[O-])c2)o1	–	90%	–	–	90%	100%	–	88%	–	–
c1cc(-c2cnn3cc(-c4ccc(OCCN5CCCCC5)cc4)cnc23)ccn1	117%	20%	0%	0%	-1%	129%	123%	100%	25%	118% (inactive)
C[S+]([O-])c1ccc(-c2nc(-c3ccc(F)cc3)c(-c3ccncc3)[nH]2)cc1 (stereo not given)	105%	107%	56%	61%	41%	115%	125%	82%	101%	114% (inactive)
COc1cc(OC)c(/C=C2\C(=O)Nc3ccccc32)c(OC)c1	107%	86%	88%	–	82%	–	92%	106%	–	124% (inactive)
COC(=O)[C@@]1(O)C[C@H]2O[C@]1(C)n1c3ccccc3c3c4c(c5c6ccccc6n2c5c31)C(=O)NC4	100%	71%	4%	55%	22%	64%	39%	19%	114%	110% (inactive)
CCn1cnc2c(Nc3cccc(Cl)c3)nc(N[C@@H]3CCCC[C@@H]3N)nc21	–	51%	1%	0%	9%	83%	53%	68%	56%	–
O=C1c2ccccc2-c2nc3nnnn3nc21	133%	118%	–	138%	115%	106%	–	–	–	108% (inactive)
O=c1[nH]c2ccccc2n1C1CCN(Cc2ccc(-c3nc4cc5[nH]cnc5cc4nc3-c3ccccc3)cc2)CC1	105%	109%	76%	90%	117%	99%	143%	61%	119%	123% (inactive)
O=[N+]([O-])/C=C/c1ccc2c(c1)OCO2	111%	114%	116%	124%	127%	86%	141%	101%	116%	117% (inactive)
COc1cc2ncnc(Nc3ccc(OCc4ccccc4)cc3)c2cc1OC	100%	117%	106%	114%	132%	–	136%	–	118%	117% (inactive)
CCc1nc(-c2ccc(OC)cc2)[nH]c1-c1ccncc1	111%	112%	–	115%	101%	–	115%	108%	120%	110% (inactive)
COc1ccc2c(c[n+](C)c3c4cc5c(cc4ccc23)OCO5)c1OC	133%	94%	91%	121%	119%	96%	140%	79%	121%	126% (inactive)
CC(C)[C@H](CO)Nc1nc(Nc2cccc(Cl)c2)c2ncn(C(C)C)c2n1	–	37%	15%	3%	4%	–	65%	–	71%	–
O=C1Nc2ccc3ncsc3c2/C1=C/c1c[nH]cn1	131%	79%	9%	29%	29%	88%	73%	102%	87%	120% (inactive)
CC(C)(C)c1cc(C=C(C#N)C#N)cc(Br)c1O	121%	102%	96%	121%	110%	114%	149%	132%	116%	96% (inactive)

— ChEMBL document CHEMBL2218924, “A broad activity screen in support of a chemogenomic map for kinase signalling research and drug discovery” (Biochem J, 2013)
